Reference: PubChem BioAssay (EPA / NIEHS)
“And” between values parts separate entries of the source, which are not always exact repeats. Identical values can stand only once. Results filed as inconclusive are left out. The source made the active and inactive calls. How the source made its calls: active means hit-call score of the fitted dose curve at least 0.9, where 1 is the maximum; inconclusive means response in the unintended direction; inactive means score below 0.9.

Molecular target: T1, Estrogen receptor (Homo sapiens) + Estrogen receptor beta (Homo sapiens) (UniProt P03372+Q92731)
Assay: OT_ER_ERaERb_0480: Odyssey Thera (OT) 8-hour HEK293T Protein-Complementation Assay for Estrogen Receptor-alpha/-beta Heterodimer (AID 2283352)
How it was run: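 Compound added to HEK293T cells carrying split-reporter-tagged ER-alpha and ER-beta LBDs, incubated 8 hours, then imaged by laser scanning cytometer. Signal rise in nucleus, or nucleus and cytoplasm, over vehicle was fitted in the positive direction.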

T1 sequence (P03372 whole entry, looked up): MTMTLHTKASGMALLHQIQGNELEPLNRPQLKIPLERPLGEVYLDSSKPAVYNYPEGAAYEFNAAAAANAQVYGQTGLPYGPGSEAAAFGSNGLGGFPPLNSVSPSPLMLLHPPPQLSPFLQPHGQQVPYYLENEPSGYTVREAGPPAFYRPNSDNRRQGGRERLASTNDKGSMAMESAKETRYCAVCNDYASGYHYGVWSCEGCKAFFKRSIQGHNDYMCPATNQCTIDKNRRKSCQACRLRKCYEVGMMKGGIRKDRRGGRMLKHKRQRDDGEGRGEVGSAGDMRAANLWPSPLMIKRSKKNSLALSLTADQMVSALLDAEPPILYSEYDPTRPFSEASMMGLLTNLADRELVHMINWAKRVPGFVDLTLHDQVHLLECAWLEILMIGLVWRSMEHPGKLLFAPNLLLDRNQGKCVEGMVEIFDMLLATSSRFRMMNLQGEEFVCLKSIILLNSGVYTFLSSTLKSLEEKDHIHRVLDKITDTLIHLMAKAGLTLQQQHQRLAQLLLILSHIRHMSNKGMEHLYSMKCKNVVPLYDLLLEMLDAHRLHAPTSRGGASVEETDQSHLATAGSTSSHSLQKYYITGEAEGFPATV
T1 sequence (Q92731 whole entry, looked up): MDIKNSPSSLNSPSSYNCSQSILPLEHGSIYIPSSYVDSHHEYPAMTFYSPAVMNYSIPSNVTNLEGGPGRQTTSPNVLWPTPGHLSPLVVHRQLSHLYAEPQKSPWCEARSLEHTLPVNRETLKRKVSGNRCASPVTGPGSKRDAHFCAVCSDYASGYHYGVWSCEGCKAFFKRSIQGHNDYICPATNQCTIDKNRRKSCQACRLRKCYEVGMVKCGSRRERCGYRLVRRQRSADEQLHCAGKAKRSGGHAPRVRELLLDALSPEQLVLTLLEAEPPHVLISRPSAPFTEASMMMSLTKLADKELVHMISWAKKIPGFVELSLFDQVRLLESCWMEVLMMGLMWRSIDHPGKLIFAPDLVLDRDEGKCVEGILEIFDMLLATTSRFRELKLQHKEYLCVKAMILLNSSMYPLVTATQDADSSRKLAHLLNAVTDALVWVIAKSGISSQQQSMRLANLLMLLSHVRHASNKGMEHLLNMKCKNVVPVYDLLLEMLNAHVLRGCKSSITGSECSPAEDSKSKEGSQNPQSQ

Row | SMILES | AC50 | outcome
1 | COc1ccc(C(c2ccc(OC)cc2)C(Cl)(Cl)Cl)cc1 | 4.23 µM (active) and 12.5 µM (active) and 9.58 µM (active) | –
2 | COP(=S)(OC)Oc1nc(Cl)c(Cl)cc1Cl | – | inactive
3 | CCCCOC(=O)c1ccccc1C(=O)OCCCC | 33.1 µM (active) and 25.9 µM (active) and 23.5 µM (active) | –
4 | COc1cnc(OC)n2nc(NS(=O)(=O)c3c(OCC(F)F)cccc3C(F)(F)F)nc12 | – | inactive
5 | CCNc1nc(Cl)nc(NC(C)C)n1 | – | inactive
6 | Cc1c(F)c(F)c(COC(=O)C2C(/C=C(\Cl)C(F)(F)F)C2(C)C)c(F)c1F (configuration not stated) | – | inactive
7 | CCOc1cc(Oc2ccc(C(F)(F)F)cc2Cl)ccc1[N+](=O)[O-] | – | inactive
8 | COC(=O)c1ccccc1C(=O)OC | – | inactive
9 | C=CC1(C)OC(=O)N(c2cc(Cl)cc(Cl)c2)C1=O (configuration not stated) | – | inactive
10 | CCCCC(CC)COC(=O)c1ccccc1C(=O)OCC(CC)CCCC (configuration not stated) | 66.9 µM (active) | –
11 | OC(c1ccc(Cl)cc1)(c1cncnc1)c1ccccc1Cl (configuration not stated) | 11.9 µM (active) | –
12 | CCc1nn(C)c(C(=O)NCc2ccc(C(C)(C)C)cc2)c1Cl | – | inactive
13 | Cc1ccc(-c2c(Cl)nc(C#N)n2S(=O)(=O)N(C)C)cc1 | – | inactive
14 | COc1nc(NC(C)C)nc(NC(C)C)n1 | – | inactive

Molecular target: Androgen Receptor/SRC-1 Co-activator, AR (gene 367) (UniProt P10275)
Assay: OT_AR_ARSRC1_0960: Odyssey Thera (OT) 16-hour HEK293T Protein-Complementation Assay for Androgen Receptor/SRC-1 Co-activator (AID 2283353);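 further: actives raise the signal above DMSO so potency reflects increased AR and SRC-1 complex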
How it was run: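 Split-Venus PCA, AR/SRC-1 fusions, stable HEK293T; 16 h compound exposure; imaged at 488 and 635 nm; N/C ratio (488 nm channel), min 400 cells/image; positive-direction fit, DMSO baseline.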

Sequence of Androgen Receptor/SRC-1 Co-activator, AR (gene 367) (P10275 whole entry, looked up): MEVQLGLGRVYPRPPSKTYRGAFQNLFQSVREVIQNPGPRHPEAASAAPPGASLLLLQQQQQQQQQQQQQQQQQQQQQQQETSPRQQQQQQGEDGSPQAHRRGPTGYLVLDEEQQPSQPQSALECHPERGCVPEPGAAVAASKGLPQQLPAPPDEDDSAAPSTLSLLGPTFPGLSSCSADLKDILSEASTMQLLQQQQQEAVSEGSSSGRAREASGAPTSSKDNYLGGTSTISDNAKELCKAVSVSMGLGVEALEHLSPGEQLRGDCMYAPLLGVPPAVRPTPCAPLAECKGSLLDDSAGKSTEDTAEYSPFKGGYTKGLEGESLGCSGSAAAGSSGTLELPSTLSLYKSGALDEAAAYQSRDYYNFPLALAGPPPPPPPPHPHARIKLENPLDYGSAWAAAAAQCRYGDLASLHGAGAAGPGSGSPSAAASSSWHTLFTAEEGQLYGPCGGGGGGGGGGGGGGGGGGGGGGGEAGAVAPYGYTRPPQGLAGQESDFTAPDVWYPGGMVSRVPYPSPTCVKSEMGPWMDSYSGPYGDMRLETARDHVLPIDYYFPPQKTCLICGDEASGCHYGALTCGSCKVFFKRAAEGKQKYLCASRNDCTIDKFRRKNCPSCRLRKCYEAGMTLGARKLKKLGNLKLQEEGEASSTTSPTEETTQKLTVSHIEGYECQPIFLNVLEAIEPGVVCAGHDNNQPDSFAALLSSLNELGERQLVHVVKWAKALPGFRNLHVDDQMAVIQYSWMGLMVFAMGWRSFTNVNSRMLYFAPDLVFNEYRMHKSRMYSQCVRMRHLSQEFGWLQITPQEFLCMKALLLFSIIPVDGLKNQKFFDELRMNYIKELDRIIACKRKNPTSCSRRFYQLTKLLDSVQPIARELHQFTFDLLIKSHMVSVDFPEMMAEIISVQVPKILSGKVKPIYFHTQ

Row | SMILES | outcome | AC50
15 | Cc1cc(Cl)ccc1OCC(=O)O | inactive | –
16 | N#Cc1nn(-c2c(Cl)cc(C(F)(F)F)cc2Cl)c(N)c1S(=O)C(F)(F)F (configuration not stated) | – | 22.7 µM (active)
17 | N#Cc1cc(Br)c(O)c(Br)c1 | inactive | –
18 | CO/C=C(/C(=O)OC)c1ccccc1Oc1cc(Oc2ccccc2C#N)ncn1 | inactive | –
19 | Cc1ccc(-c2c(Cl)nc(C#N)n2S(=O)(=O)N(C)C)cc1 | – | 27.1 µM (active)
20 | CCOC(=O)CC(SP(=S)(OC)OC)C(=O)OCC (configuration not stated) | inactive | –

Molecular target: Androgen Receptor/SRC-1 Co-activator, AR (gene 367) (UniProt P10275)
Assay: OT_AR_ARSRC1_0480: Odyssey Thera (OT) 8-hour HEK293T Protein-Complementation Assay for Androgen Receptor/SRC-1 Co-activator (AID 2283354);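 further: hits raise the complementation signal above DMSO so AC50 marks enhancers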
How it was run: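 HEK293T cells stably expressing AR and SRC-1 fused to Venus YFP fragments, imaged 8 h after dosing. Complementation fluorescence scored as nuclear/cytoplasmic ratio at 488 nm in at least 400 cells per image; gain fitted versus DMSO.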

Row | SMILES | outcome
21 | Cc1cc(Cl)ccc1OCC(=O)O | inactive
22 | N#Cc1nn(-c2c(Cl)cc(C(F)(F)F)cc2Cl)c(N)c1S(=O)C(F)(F)F (configuration not stated) | inactive
23 | N#Cc1cc(Br)c(O)c(Br)c1 | inactive
24 | CO/C=C(/C(=O)OC)c1ccccc1Oc1cc(Oc2ccccc2C#N)ncn1 | inactive
25 | Cc1ccc(-c2c(Cl)nc(C#N)n2S(=O)(=O)N(C)C)cc1 | inactive
26 | CCOC(=O)CC(SP(=S)(OC)OC)C(=O)OCC (configuration not stated) | inactive

Molecular target: T1, Estrogen receptor (Homo sapiens) + Estrogen receptor beta (Homo sapiens)
Assay: OT_ER_ERaERb_1440: Odyssey Thera (OT) 24-hour HEK293T Protein-Complementation Assay for Estrogen Receptor-alpha/-beta Homodimer (AID 2283356);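 further: heteromer of ER alpha and ER beta binding domains; hits raise reporter fluorescence and both agonists and antagonists give an increase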
How it was run: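 Stable HEK293T PCA line, ERα LBD 310-547 + ERβ LBD 263-489 fused to reporter fragments; 24 h treatment; fluorescence read by laser scanning cytometry; positive fitting direction relative to DMSO.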

Row | SMILES | AC50 | outcome
27 | COc1ccc(C(c2ccc(OC)cc2)C(Cl)(Cl)Cl)cc1 | 25.8 µM (active) and 33.2 µM (active) and 22.2 µM (active) | –
28 | N#Cc1nn(-c2c(Cl)cc(C(F)(F)F)cc2Cl)c(N)c1S(=O)C(F)(F)F (configuration not stated) | – | inactive
29 | COP(=S)(OC)Oc1nc(Cl)c(Cl)cc1Cl | – | inactive
30 | CCCCOC(=O)c1ccccc1C(=O)OCCCC | 38.4 µM (active) and 33.9 µM (active) and 39.3 µM (active) | –
31 | CCNc1nc(Cl)nc(NC(C)C)n1 | – | inactive
32 | Cc1c(F)c(F)c(COC(=O)C2C(/C=C(\Cl)C(F)(F)F)C2(C)C)c(F)c1F (configuration not stated) | – | inactive
33 | CCOc1cc(Oc2ccc(C(F)(F)F)cc2Cl)ccc1[N+](=O)[O-] | – | inactive
34 | COC(=O)c1ccccc1C(=O)OC | – | inactive
35 | CCCN(CCC)c1c([N+](=O)[O-])cc(S(N)(=O)=O)cc1[N+](=O)[O-] | – | inactive
36 | C=CC1(C)OC(=O)N(c2cc(Cl)cc(Cl)c2)C1=O (configuration not stated) | – | inactive
37 | CCCCC(CC)COC(=O)c1ccccc1C(=O)OCC(CC)CCCC (configuration not stated) | 50 µM (active) | –
38 | OC(c1ccc(Cl)cc1)(c1cncnc1)c1ccccc1Cl (configuration not stated) | 12.1 µM (active) | –
39 | CCc1nn(C)c(C(=O)NCc2ccc(C(C)(C)C)cc2)c1Cl | – | inactive
40 | CO/C=C(/C(=O)OC)c1ccccc1Oc1cc(Oc2ccccc2C#N)ncn1 | – | inactive
41 | Cc1ccc(-c2c(Cl)nc(C#N)n2S(=O)(=O)N(C)C)cc1 | – | inactive
42 | COc1nc(NC(C)C)nc(NC(C)C)n1 | – | inactive

Molecular target: Estrogen receptor beta (Homo sapiens) (UniProt Q92731)
Assay: OT_ER_ERbERb_0480: Odyssey Thera (OT) 8-hour HEK293T Protein-Complementation Assay for Estrogen Receptor-beta/-beta Homodimer (AID 2283357);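 further: active means signal gain over DMSO baseline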
How it was run: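 Fluorescence intensity, nuclear for agonists and nuclear plus cytoplasmic for antagonists, was quantified by laser scanning cytometry versus vehicle after 8 h treatment. The cells were HEK293T stably carrying ER beta LBD fragment-complementation partners.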

Sequence of Estrogen receptor beta (Homo sapiens) (Q92731 whole entry, looked up): as the sequence (Q92731 whole entry, looked up) above

Row | SMILES | AC50 | outcome
43 | COc1ccc(C(c2ccc(OC)cc2)C(Cl)(Cl)Cl)cc1 | 3.79 µM (active) and 3.62 µM (active) and 3.92 µM (active) | –
44 | COP(=S)(OC)Oc1nc(Cl)c(Cl)cc1Cl | – | inactive
45 | CCCCOC(=O)c1ccccc1C(=O)OCCCC | 28.8 µM (active) and 38.1 µM (active) and 34.2 µM (active) | –
46 | COc1cnc(OC)n2nc(NS(=O)(=O)c3c(OCC(F)F)cccc3C(F)(F)F)nc12 | – | inactive
47 | CCNc1nc(Cl)nc(NC(C)C)n1 | – | inactive
48 | Cc1c(F)c(F)c(COC(=O)C2C(/C=C(\Cl)C(F)(F)F)C2(C)C)c(F)c1F (configuration not stated) | – | inactive
49 | CCOc1cc(Oc2ccc(C(F)(F)F)cc2Cl)ccc1[N+](=O)[O-] | – | inactive
50 | COC(=O)c1ccccc1C(=O)OC | – | inactive
51 | C=CC1(C)OC(=O)N(c2cc(Cl)cc(Cl)c2)C1=O (configuration not stated) | – | inactive
52 | CCCCNC(=O)OCC#CI | – | inactive
53 | CCCCC(CC)COC(=O)c1ccccc1C(=O)OCC(CC)CCCC (configuration not stated) | – | inactive
54 | OC(c1ccc(Cl)cc1)(c1cncnc1)c1ccccc1Cl (configuration not stated) | 12.5 µM (active) | –
55 | CCc1nn(C)c(C(=O)NCc2ccc(C(C)(C)C)cc2)c1Cl | – | inactive
56 | Cc1ccc(-c2c(Cl)nc(C#N)n2S(=O)(=O)N(C)C)cc1 | – | inactive
57 | COc1nc(NC(C)C)nc(NC(C)C)n1 | – | inactive
